According to PubChem BioAssay (EPA / NIEHS):
Inconclusive results are not listed. Activity calls are given as the source filed them. Rule for the calls: active = hit-call score of the fitted dose curve at least 0.9, where 1 is the maximum; inconclusive = response in the unintended direction; inactive = score below 0.9. Where a SMILES comes first, the peptide text is derived from it. Bridges are numbered along the chain shown (N, C = ends).

target: Cellular tumor antigen p53 (Homo sapiens) (UniProt P04637); assay: TOX21_p53_BLA_p3_ratio: Tox21 HCT-116 p53 Agonism Beta-lactamase Assay, Ratio, Phase 3 (AID 2283596)
Sequence (P04637 whole entry, looked up, the tested form may be a part): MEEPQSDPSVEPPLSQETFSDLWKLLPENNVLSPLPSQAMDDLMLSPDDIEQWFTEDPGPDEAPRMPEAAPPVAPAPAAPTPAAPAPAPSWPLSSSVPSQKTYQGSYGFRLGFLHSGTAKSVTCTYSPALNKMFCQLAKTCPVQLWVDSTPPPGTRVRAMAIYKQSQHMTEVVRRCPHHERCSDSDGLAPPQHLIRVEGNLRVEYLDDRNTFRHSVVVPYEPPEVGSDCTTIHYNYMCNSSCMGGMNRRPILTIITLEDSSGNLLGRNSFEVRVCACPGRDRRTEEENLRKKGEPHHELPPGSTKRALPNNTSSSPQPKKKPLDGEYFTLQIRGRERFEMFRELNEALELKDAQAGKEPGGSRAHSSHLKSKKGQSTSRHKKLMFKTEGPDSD
Excerpt: TOX21_p53_BLA_p3 is a cell-based, single-readout assay that uses HCT116, a human intestinal cell line, […] in a 1536-well plate.TOX21_p53_BLA_p3_ratio is an assay readout measuring reporter gene via receptor activity and designed using inducible reporter (beta lactamase induction) detected with GAL4 b-lactamase reporter gene. The signal is derived from the ratio of cleaved (ch2) to uncleaved (ch1) reporter gene substrate used as the measure of target activity.Data from the assay component TOX21_p53_BLA_p3_ratio was analyzed into 1 assay endpoint. This assay endpoint, TOX21_p53_BLA_p3_ratio, was analyzed in the positive analysis fitting direction relative to DMSO as the negative control and baseline of activity. Using a type of inducible reporter, gain-of-signal activity can be used to understand changes in the reporter gene as they relate to the gene TP53. Furthermore, this assay endpoint can be referred to as a primary readout, because this assay has produced multiple assay endpoints where this ratio serves a reporter gene function to understand target activity. To generalize the intended target to other relatable targets, this assay endpoint is annotated to the DNA binding intended target family, where the subfamily is tumor suppressor.
Thawing Method: Place 14 mL of pre-warmed thaw medium into a 15 mL of conical tub. Remove the vial of cells to be thawed from liquid nitrogen and thaw rapidly by placing at 37C in a water bath with gentle agitation for 1-2 minutes. Decontaminate the vial by wiping with 70% ethanol before opening in a biological safety cabinet. Transfer the vial contents drop-wise into 14 mL of thaw medium in a sterile 15-mL conical tub. Centrifuge cells at 900 rpm for 4 minutes and resuspend in thaw medium. Transfer contents to the T75 tissue culture flask containing Thaw Medium and place flask in a humidified 37C/5% CO2 incubator. Switch to growth medium at first passage.Propagation Method: Aspirate medium, rinse once in DPBS, add 0.25% Trypsin/EDTA and swirl to coat the cell evenly. Add an equal volume of Growth Medium to inactivate Trypsin after 2-3 minutes incubation at 37C. Centrifuge cells at 900 rpm for 4 minutes and resuspend in growth medium. Cell should be passage or fed at least twice a week.Assay Protocol: Harvest cells from culture in growth medium and resuspend in assay medium. 2.2 Dispense 4000 cells/5 uL/well into 1536-well black/clear bottom plates using a Multidrop dispenser. After the cells were incubated at 37C for 5 hours, 23 nL of compounds dissolved in DMSO were transferred to the assay plate by a PinTool resulting in a 217-fold dilution. Incubate the plates for 16 hours at 37C, 5% CO2. Add 1 uL of 6X LiveBLAzer FRET B/G (CCF4-AM) Substrate Mixture to each well using a BioRAPTR dispenser and incubate the plates at room temperature for 2 hours. Measure fluorescence intensity at 460 and 530 nm emission and 405 nm excitation by an Envision detector. Data is expressed as the ratio of 460nm/530nm emissions. Add 4 uL of Cell-titer Glo to each well using BioRAPTR and incubate the plates at room temperature for 2 hours. Measure fluorescence intensity by a VewLux plate reader.

Structure (SMILES)	outcome	AC50
CCC(C)(CN(C)C)OC(=O)c1ccccc1 (stereo not given)	inactive	
BrC(Br)C(Br)Br	inactive	
Cc1cc(OI)c(C(C)C)cc1-c1cc(C(C)C)c(OI)cc1C	inactive	
NC1[C@H]2CN(c3nc4c(cc3F)c(=O)c(C(=O)O)cn4-c3ccc(F)cc3F)C[C@@H]12 (stereo not given in full)		27.3 µM (active)
O=c1c(O)c(O)c1=O	inactive	
O=C(NCCCN1CCOCC1)c1ccc(Cl)cc1	inactive	
NC[C@H]1O[C@H](O[C@H]2[C@H](O)[C@@H](O[C@H]3O[C@H](CO)[C@@H](O)[C@H](N)[C@H]3O)[C@H](N)C[C@@H]2N)[C@H](N)[C@@H](O)[C@@H]1O	inactive	
Cc1ccc(S(=O)(=O)NC(=O)NC2CCCC2)cc1	inactive	
Cc1ccc(N)nc1	inactive	
Cc1ccccc1OCC(O)CNCCOc1ccc(C(N)=O)cc1 (stereo not given)	inactive	
CC(C)(O)c1ccccc1	inactive	
CCC(CO)(CO)CO	inactive	
CC(C)OC(=O)CCC(=O)OC(C)C	inactive	
CNC1(C)C2CCC(C2)C1(C)C (stereo not given)	inactive	
Cc1ncc(COP(=O)(O)O)c(CN)c1O	inactive	
Nc1ccc(C(=O)NCC(=O)O)cc1	inactive	
CN(C)CC/C=C1\c2ccccc2COc2ccccc21	inactive	
O=C(O)CP(=O)(O)O	inactive	
O=C(c1ccc2c(c1)C(=O)OC2=O)c1ccc2c(c1)C(=O)OC2=O	inactive	
NC(=O)c1ccc[n+]([C@@H]2O[C@H](COP(=O)([O-])OP(=O)(O)OC[C@H]3O[C@@H](n4cnc5c(N)ncnc54)[C@H](O)[C@@H]3O)[C@@H](O)[C@H]2O)c1	inactive	

Structure (SMILES)	outcome	AC50
CC(=O)OCC(=O)[C@@]1(O)CC[C@H]2[C@@H]3CCC4=CC(=O)CC[C@]4(C)C3=CC[C@@]21C	inactive	
CN1CCN(C2=Nc3ccccc3Oc3ccc(Cl)cc32)CC1	inactive	
CCCCOC(=O)C(=O)Nc1cccc(-c2nn[nH]n2)c1	inactive	
CN(C)c1ccc(SC#N)cc1	inactive	
CN(C)CCCN1c2ccccc2Sc2ccccc21	inactive	
CC(C)c1ncc([N+](=O)[O-])n1C	inactive	
CCCCCO	inactive	
N[C@@H](CSCCCO)C(=O)O	inactive	
CN1CCc2c(c3ccccc3n2Cc2ccccc2)C1	inactive	
C=CC(=O)OCCOCC(CC)(COCCOC(=O)C=C)COCCOC(=O)C=C	inactive	
COC(=O)c1cccc(Cl)c1	inactive	
O=C(c1ccccc1)C1(O)CCCCC1	inactive	
CCCCOC(=O)CCS	inactive	
NCCCC[C@H](NC(=O)[C@@H]1CCCN1C(=O)[C@@H]1CSSC[C@H](NC(=O)CNC(=O)CNC(=O)CN)C(=O)N[C@@H](Cc2ccc(O)cc2)C(=O)N[C@@H](Cc2ccccc2)C(=O)N[C@@H](CCC(N)=O)C(=O)N[C@@H](CC(N)=O)C(=O)N1)C(=O)NCC(N)=O (H-GGGCYFQNCPKG-NH2; disulfide 4-9)	inactive	
CCN(CC)C(=O)[C@]1(c2ccccc2)C[C@@H]1CN	inactive	
O=C1CCCC(=O)C1	inactive	
NC[C@H]1O[C@H](O[C@H]2[C@H](O[C@@H]3O[C@H](CO)[C@@H](O)[C@H]3O)C(O)[C@H](N)C[C@@H]2N)[C@H](N)[C@@H](O)[C@@H]1O (stereo not given in full)	inactive	
Nc1nc(N)c(-c2ccccc2)s1	inactive	
CNc1c2c(nn1C)CCCC2	inactive	
NC(=O)N1c2ccccc2CC(=O)c2ccccc21	inactive	
